The list is not random: actives were taken first. Their share in the collection is about 2.8%.
HSP90 refold inh: blocks HSP90-mediated luciferase refolding in reticulocyte lysate; Rabbit reticulocyte lysate, luciferase refolding luminescence, 3 h; inhibition, % at 5.6 µM; 290,000 tested, 0.91% active;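 active = inhibition above the screen-wide mean plus 3 SD, computed separately per campaign, cut at about 16% in these data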;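 also: 0% = DMSO wells and 100% = 60 µM geldanamycin wells; inhibitors lower the luminescence because luciferase stays unfolded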
SENP8 block-1: blocks human SENP8 cleavage of Nedd8 substrate | Q96LD8 | recombinant SENP8, Nedd8 substrate fluorescence | inhibition, % at 20 µM | 360,000 tested, 0.64% active | AID 602440; in the data active = inhibition mostly above about 40%, no sharp cut-off; inactive = mostly below about 27%
SENP6 inh: SENP6 protease inhibition. Q9GZR1. Recombinant SENP6 catalytic domain, aminoluciferin luminescence. inhibition, % at 10 µM. 330,000 tested, 1.8% active. AID 2599;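 active = inhibition above about 50% at the single tested dose, limit read from the data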;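 also: plate controls were DMSO wells with enzyme for no effect and DMSO wells lacking enzyme for full effect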
SENP8 block-2: inhibitors of human SENP8 protease | 330,000 tested, 1.2% active | AID 2540 | Q96LD8 | purified SENP8, Z-RLRGG-aminoluciferin cleavage, luminescence | inhibition, % at 10 µM; in the data active = inhibition above about 50%
SENP7 block: blocks the human protease SENP7; AID 434973; 330,000 tested, 1.5% active; recombinant SENP7, Z-RLRGG-aminoluciferin luminescence, 40 min; inhibition, % at 5 µM;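 active = inhibition above about 50% at the single test dose, limit read from the data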;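 also: plate controls were DMSO with enzyme for no effect and no enzyme buffer wells for full effect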
Target sequence (Q9BQF6 706-1050 limits assumed): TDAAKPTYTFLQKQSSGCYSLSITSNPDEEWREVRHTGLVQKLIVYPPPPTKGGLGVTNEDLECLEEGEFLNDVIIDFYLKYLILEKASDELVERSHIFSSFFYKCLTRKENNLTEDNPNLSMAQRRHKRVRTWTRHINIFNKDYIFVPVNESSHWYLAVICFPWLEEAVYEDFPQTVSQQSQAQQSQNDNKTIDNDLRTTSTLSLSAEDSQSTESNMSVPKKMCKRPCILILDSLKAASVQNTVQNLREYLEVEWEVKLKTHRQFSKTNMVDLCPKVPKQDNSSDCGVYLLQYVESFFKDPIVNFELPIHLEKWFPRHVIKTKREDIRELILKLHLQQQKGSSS
* marks the source's active call; other numbers are inactive results; nt = no result given.

SMILES | HSP90 refold inh | SENP8 block-1 | SENP6 inh | SENP8 block-2 | SENP7 block
COc1cccc(CCNC(=O)CC2C(=O)NCCN2Cc2ccc(C)o2)c1 (stereo unspecified) | 3 | -22 | 8 | -3 | 7
O=C1N=C(N2CCCCC2)S/C1=C\c1ccncc1 | -1 | 6 | -35 | -5 | -6
Oc1ccc(Cl)cc1N=Cc1sc2ccccc2c1Cl | 64* | 0 | nt | nt | nt
COC(=O)C1CCN(C(=O)CN2C(=O)c3ccccc3S2(=O)=O)CC1 | nt | 11 | -8 | -1 | -2
CSCC[C@H](NC(=O)[C@@H]1CSC2c3ccccc3C(=O)N21)C(=O)NC1CCCC1 (stereo partly specified) | -2 | 7 | 7 | 9 | 7
COC(=O)C(O)(CC(=O)Nc1cc(Cl)ccc1Cl)C(F)(F)F (stereo unspecified) | -3 | 23 | 18 | 5 | 4
CC(C)C(=O)Nc1cccc(C(=O)Nc2cc([N+](=O)[O-])ccc2F)c1 | 1 | 28 | 7 | -8 | -2
COCC1CCN(C(=O)c2cc(COc3ccc(F)cc3F)on2)C1 (stereo unspecified) | -4 | 18 | -11 | -3 | -2
CCN(CC)S(=O)(=O)c1cc([N+](=O)[O-])ccc1N=Nc1c(O)[nH]c2ccccc12 | 0 | 43* | nt | nt | nt
Cc1ccc(Cn2ccc(NC(=O)CCSc3nc(-c4ccco4)cc(C(F)(F)F)n3)n2)cc1 | 1 | -7 | 3 | -7 | 2
COc1cc(NC(=S)N2CCCC2)cc(OC)c1 | 17* | 7 | 0 | 6 | 0
O=C(/C=C/Nc1ccc(F)c(F)c1)c1ccc(Br)cc1 | 5 | -157 | 48 | 37 | 67*
COc1ccc(N=Nc2cc(OC)c(N)cc2OC)cc1 | nt | 42* | nt | nt | nt
Cc1cccc(NC(=O)CCNS(=O)(=O)c2ccc3[nH]c(=O)oc3c2)c1 | 2 | 17 | 20 | 0 | 3
CCn1cc(C(=O)NCc2ccc(C)o2)c2cc(OC)c(OC)cc2c1=O | 4 | 10 | -12 | 4 | 6
Cc1nonc1C(=O)N/N=C/c1ccc(O)c(O)c1 | -1 | 15 | 97* | 96* | 99*
Cc1ccc2nc(Cc3ccc(N)cc3)[nH]c2c1 | -2 | 2 | -22 | -12 | -8
Cc1ccc(Nc2nnc(-c3ccccc3N)o2)cc1C | -10 | -433 | -3 | -8 | 63*
Cc1cc(C(=O)COC(=O)c2ccc[nH]c2=O)c(C)n1-c1ccccc1F | 5 | 4 | -2 | -3 | -7
Cc1ccc(-c2nc(-c3ccccn3)no2)cc1Cl | 64* | -16 | 95* | 96* | 99*
CC(C)COc1ccc(C(=O)Nc2sc3c(c2C(=O)O)CC(C)(C)OC3)cc1 | 1 | -373 | 30 | 28 | -1
O=C(Cc1ccc(Cl)cc1)NCc1ccccc1Cl | -5 | 6 | -1 | 4 | -2
COc1ccc2[nH]c3c(c2c1)CCN1C(=O)C(CC(=O)NCCN2CCOCC2)C[C@H](C(=O)N2CCOCC2)[C@@]31CCC1CCCC1 (stereo partly specified) | nt | 14 | nt | nt | 16
Cc1cccc(C(=O)NNC(=O)Nc2ccccc2)c1 | 1 | 19 | 0 | 4 | -1
Cc1ccc(CSc2nnc(SCC(=O)N/N=C/c3ccccc3OCC(=O)O)s2)cc1 | -7 | 18 | 88* | 60* | 22
SMILES | HSP90 refold inh | SENP8 block-1 | SENP6 inh | SENP8 block-2 | SENP7 block
CC(=O)Nc1nc(-c2ccc(Cl)cc2)ns1 | -9 | -7 | 55* | 35 | 13
O=C1/C(=N\S(=O)(=O)c2cccs2)C([n+]2cccc(Cc3ccccc3)c2)=C([O-])c2ccccc21 | 5 | 77* | 49 | 31 | 30
Cc1cccc2c(N=Nc3ccc(S(=O)(=O)Nc4cccc(Cl)c4)cc3[N+](=O)[O-])c(O)[nH]c12 | 13 | 47* | -5 | -11 | 0
O=C(Nc1cccc(F)c1)N1CC=C(n2c(=O)[nH]c3ccccc32)CC1 | 0 | 19 | -23 | -5 | -5
Nc1ccc(NC(=O)c2cccs2)cc1 | 5 | 0 | -3 | -6 | -2
Nc1c(C(=O)N/N=C/c2ccccc2)cnn1-c1ccccc1 | 1 | 0 | 67* | 49 | 51*
Cc1ccc(C(=O)N/N=C/c2ccc3c(c2)OCO3)o1 | -3 | -125 | 61* | 36 | 59*
Cc1c(N2C(=O)c3ccccc3C2(O)c2ccccc2)c(=O)n(-c2ccccc2)n1C (stereo unspecified) | -3 | 5 | 95* | -2 | -1
COc1cccc(CNC(=O)CCC2CCCN(Cc3cc(Cl)ccc3O)C2)c1 (stereo unspecified) | -1 | 9 | -11 | -5 | -8
